This passage reports outcome and AC50 results from PubChem BioAssay (EPA / NIEHS).

Inconclusive results are not listed. Active and inactive are the calls of the source. Rule for the calls, unless noted: active = hit-call score of the fitted dose curve at least 0.9, where 1 is the maximum; inactive = score below 0.9.

Assay [1] can be described thus: CCTE_Shafer_MEA_acute_spike_number: CCTE's Neural Acute Assay for Total Number of Spikes, Shafer Lab (AID 2284008).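 For AC50: curve fitted for decrease in spike count so AC50 reflects inhibitors.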 The gist of the method:
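Primary rat cortical neurons on 16-electrode MEA wells; on DIV 13 or 15, 40-min baseline then 40-min recording with compound (0.03-40 uM) at 37 C. Spikes detected at 8x rms noise; percent change versus baseline, DMSO as negative control.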

Assay [2] is described as follows: CCTE_Shafer_MEA_acute_firing_rate_mean: CCTE's Neural Acute Assay for Mean Firing Rate, Shafer Lab (AID 2284009).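 Note: analyzed for loss of signal so actives lower firing rate relative to DMSO.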 Summed up: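 Primary rat cortical neurons on 16-electrode MEA wells were exposed on DIV 13 or 15 to compound (0.03-40 uM). Spike counts per recording time, averaged over electrodes, were compared between 40-min baseline and 40-min post-exposure recordings as percent change.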

Assay [3] is described as follows: CCTE_Harrill_HTTr_Viability_MCF7: CCTE's 6-hour Cell Viability Assessment for the High-Throughput Transcriptomics (HTTr) Platform, in MCF-7 cells cultured in DMEM + 10% fetal bovine serum, Harrill Lab (AID 2284010). The gist of the method: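 Propidium iodide exclusion, imaged by high-content analysis, gauged viability after a six-hour exposure across eight concentrations. Cells were MCF-7 grown in DMEM with 10% fetal bovine serum; fits run in both directions against DMSO.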

Assay [4] in a line: CCTE_Harrill_HTTr_Apoptosis_MCF7: CCTE's 6-hour Apoptosis Assessment for the High-Throughput Transcriptomics (HTTr) Platform, in MCF-7 cells cultured in DMEM + 10% fetal bovine serum, Harrill Lab (AID 2284011). Summed up:
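MCF-7 cells in DMEM + 10% fetal bovine serum were exposed to chemicals for 6 hours over an eight-point dilution series. Caspase-3/7 activation was imaged by high content imaging with CellEvent Caspase 3/7 Green; bidirectional fitting used DMSO as baseline.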

The nature of assay [5]: CCTE_Shafer_MEA_acute_burst_number: CCTE's Neural Acute Assay for Single-Electrode Bursts, Shafer Lab (AID 2284013). Summed up:
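Primary rat cortical neurons on 16-electrode MEA wells, DIV 13 or 15, exposed to compound (0.03-40 uM; ≥3 wells); 40-min recordings at 37 C before and after treatment. Burst count expressed as percent change from baseline, DMSO as negative control.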

Assay [6] is described as follows: CCTE_Harrill_HTTr_CellCount_MCF7: CCTE's Cell Proliferation Assessment for the High-Throughput Transcriptomics (HTTr) Platform, Harrill Lab (AID 2284012; active = hit-call score of the fitted dose curve at least 0.9, where 1 is the maximum;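 note: cells exposed to compound for six hours; intended direction is loss of nuclei count meaning fewer cells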). The gist of the method: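 Cell count from high-content imaging of Hoechst-labeled nuclei serves as viability/growth readout. Chemicals were applied to MCF-7 cells in eight concentrations for six hours, with fitting in both directions relative to DMSO.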

For `CCCCCCCCCCCCCCCCCC(=O)O`, the result in assay [1], in assay [2], in assay [3], in assay [4] and in assay [5] was inactive.
For `CC1(C)CC(N=C=O)CC(C)(CN=C=O)C1` (centres undefined), the result in assay [3] was inactive.
In the case of `CCCCCCCCCCO`, the compound was called inactive in assay [1], in assay [2], in assay [3], in assay [6] and in assay [5].
`Cc1ccc(C(C)C)c(O)c1`: the compound was classed as inactive in assay [1], in assay [2], in assay [3], in assay [6] and in assay [5].
With `Clc1cc(Cl)c(Cl)cc1Cl`, the outcome in assay [1], in assay [2], in assay [3], in assay [6] and in assay [5] was inactive.
For the compound `CCCc1cc(=O)[nH]c(=S)[nH]1`, the compound was classed as inactive in assay [1], in assay [2], in assay [3], in assay [4], in assay [6] and in assay [5].
With `Nc1ccccc1N`, the call in assay [1], in assay [2], in assay [3], in assay [4], in assay [6] and in assay [5] was inactive.
For the compound `CN1CCCC1=O`, the call in assay [1], in assay [2], in assay [3], in assay [4], in assay [6] and in assay [5] was inactive.
For `CCOC(=O)C(C)(C)Oc1ccc(Cl)cc1`, the compound was classed as inactive in assay [1], in assay [2], in assay [3] and in assay [5].
Regarding `NS(=O)(=O)c1cc2c(cc1Cl)NCNS2(=O)=O`, the call in assay [1], in assay [2], in assay [3], in assay [4], in assay [6] and in assay [5] was inactive.
For `CCCCCC(=O)O`, the result in assay [3] was inactive.
On to `C=CCc1ccc(O)c(OC)c1`, for which the call in assay [1], in assay [2], in assay [3], in assay [4], in assay [6] and in assay [5] was inactive.
For the compound `CC(=O)C(C)=CC1C(C)=CCCC1(C)C` (centres undefined), the outcome in assay [1], in assay [2], in assay [3] and in assay [5] was inactive.
On to `Nc1ccc2c(c1)C(=O)c1ccccc1C2=O`, for which the compound was called inactive in assay [1], in assay [2], in assay [3], in assay [4] and in assay [5].
In the case of `CC(=O)OC/C=C(\C)CCC=C(C)C`, in assay [3], the outcome was inactive.
Turning to `C[Si]1(C)O[Si](C)(C)O[Si](C)(C)O[Si](C)(C)O1`, the call in assay [1], in assay [2], in assay [3], in assay [6] and in assay [5] was inactive.
`FC(F)(F)C(F)(F)C(F)(F)C(F)(F)C(F)(F)C(F)(F)CCI`: the result in assay [1], in assay [2], in assay [3] and in assay [5] was inactive.
What is called AC50 is the concentration at which the activity in the assay is half-maximal. Regarding `COc1cccc2c1C(=O)c1c(O)c3c(c(O)c1C2=O)C[C@@](O)(C(=O)CO)C[C@@H]3O[C@H]1C[C@H](N)[C@H](O)[C@H](C)O1`, the AC50 in assay [3] was 37.5 µM (active).
With `CCCCOC(=O)CCCCCCCCC(=O)OCCCC`, the result in assay [3] was inactive.
`CNCc1cc(F)ccc1Oc1ccc(Cl)c(Cl)c1`: the values for the AC50 in assay [1], in assay [2] and in assay [5] were 3.97 µM (active), 2.55 µM (active) and 2.24 µM (active), respectively. In addition, the outcome in assay [3] and in assay [6] was inactive.
With `Nc1nc(N)c2nc(CNc3ccc(C(=O)N[C@@H](CCC(=O)O)C(=O)O)cc3)cnc2n1`, the outcome in assay [1], in assay [2] and in assay [5] was inactive.
For `O=C(O)CCCCC(=O)O`, the compound was classed as inactive in assay [1], in assay [2], in assay [3], in assay [4], in assay [6] and in assay [5].
In the case of `COCCOC[C@H](CC1(C(=O)NC2CCC(C(=O)O)CC2)CCCC1)C(=O)Oc1ccc2c(c1)CCC2` (some centres undefined), the outcome in assay [3] was inactive.
Take `c1cc(-c2ccncc2)ccn1`: the compound was classed as inactive in assay [1], in assay [2], in assay [3], in assay [4], in assay [6] and in assay [5].
As to `NCC1(Cc2noc(=O)[nH]2)CCCCC1`, the outcome in assay [1], in assay [2], in assay [3], in assay [6] and in assay [5] was inactive.
Take `Cc1ccc2ncccc2c1`: the result in assay [1], in assay [2], in assay [3] and in assay [5] was inactive.
With `CC(=O)OCCOCCOCCOC(C)=O`, in assay [3], the outcome was inactive.
`CCCCCCOCCO`: the result in assay [3] and in assay [4] was inactive.
Take `OC[C@@H](O)[C@@H](O)[C@H](O)[C@H](O)CO`: the outcome in assay [3], in assay [4] and in assay [6] was inactive.
For the compound `Cc1cc(=O)[nH]c(=S)[nH]1`, the result in assay [3] and in assay [6] was inactive.
As for `CC1(C)NC(=O)NC1=O`, the outcome in assay [3], in assay [4] and in assay [6] was inactive.
As for `COC(=O)c1ccc(O)cc1`, the outcome in assay [3] and in assay [6] was inactive.
Consider `CCOC(=O)CCC(=O)OCC`, for which the outcome in assay [3] and in assay [6] was inactive.
Take `CCCCCCCCCCCC(=O)OC`: the outcome in assay [3], in assay [4] and in assay [6] was inactive.
On to `C1CCC(SSC2CCCCC2)CC1`, for which the outcome in assay [3] and in assay [4] was inactive.
As to `CC1=C(/C=C/C(C)=C/C=C/C(C)=C/CO)C(C)(C)CCC1`, the result in assay [3], in assay [4] and in assay [6] was inactive.
Turning to `C[C@]12C=CC(=O)C=C1CC[C@@H]1[C@@H]2C(=O)C[C@@]2(C)[C@H]1CC[C@]2(O)C(=O)CO`, the result in assay [3], in assay [4] and in assay [6] was inactive.
For the compound `O=[N+]([O-])C(CO)(CO)CO`, the outcome in assay [3] and in assay [6] was inactive.
Regarding `CCCCCCCCCCCCCO`, the outcome in assay [3], in assay [4] and in assay [6] was inactive.
For the compound `CC(C)c1ccc(C(=O)N=C(N)N)cc1S(C)(=O)=O`, the result in assay [3], in assay [4] and in assay [6] was inactive.
With `O=c1c(O)c(-c2ccc(O)c(O)c2)oc2cc(O)cc(O)c12`, the result in assay [3] and in assay [4] was inactive.
Turning to `CCCCN(CCCC)CCCC`, the result in assay [3] and in assay [4] was inactive.
Turning to `CCNc1cccc(C)c1`, the result in assay [3] and in assay [6] was inactive.
Turning to `CCCCc1ccc2c(n1)[C@@H](c1ccc(OC)cc1C[C@H](C)C(=O)O)[C@H](C(=O)O)[C@H]2c1ccc2c(c1)OCO2`, the result in assay [3], in assay [4] and in assay [6] was inactive.
`NC(=O)Cn1c(=O)cc(CCN2CCN(c3nccc4sccc34)CC2)c2ccc(F)cc21`: the outcome in assay [3], in assay [4] and in assay [6] was inactive.
Consider `O=C(OCCCCCOC(=O)c1ccccc1)c1ccccc1`, for which the outcome in assay [3], in assay [4] and in assay [6] was inactive.
For `O=c1[nH]cc(F)c(=O)[nH]1`, the outcome in assay [3], in assay [4] and in assay [6] was inactive.
As to `CCCCCCCCCCCCCCCC`, the result in assay [3] and in assay [4] was inactive.
`CCc1c(C(=O)NN2CCCCC2)nn(-c2ccc(Cl)cc2Cl)c1-c1ccc(Br)cc1`: the result in assay [3], in assay [4] and in assay [6] was inactive.
For `Nc1ccc(S(=O)(=O)c2ccc(N)cc2)cc1`, the outcome in assay [3], in assay [4] and in assay [6] was inactive.
Take `O=C(N[C@@H](Cc1ccccc1)[C@@H](O)C(=O)N1C[C@@H](O)[C@@H](O)C1)c1cc2cc(Cl)ccc2[nH]1`: the result in assay [3] and in assay [6] was inactive.
On to `NCCO`, for which the result in assay [3], in assay [4] and in assay [6] was inactive.
As to `Cc1nc(C)nc(N2C[C@@H](C)N(c3ccnc([C@@H](C)O)n3)[C@@H](C)C2)n1`, the outcome in assay [3] and in assay [6] was inactive.
As to `Oc1ccc2ccccc2c1N=Nc1ccccc1`, the outcome in assay [3], in assay [4] and in assay [6] was inactive.
`Oc1ccc2c(c1)OC[C@@H](N1CCC(O)(c3ccc(F)cc3)CC1)[C@H]2O`: the result in assay [3] and in assay [6] was inactive.
